# Screening results (PubChem)
# Most compounds without a hit are left out; they make up all but 19% or so of the library.
# TDP1 cell CPT = qHTS for Inhibitors of human tyrosyl-DNA phosphodiesterase 1 (TDP1): qHTS in cells in presence of CPT. chicken DT40 Tdp1-/-;hTDP1 cells + 20 nM CPT, ATP luminescence, 48 h. Potency, µM (top dose mostly 46.2 µM), for the others: at the top dose activity change, negative = growth inhibition, usual class: inhibitors. actives 12% (n = 420,000); note: potency is the fitted concentration of half-maximal effect; nearly all actives have a fitted effect of over 55% in size
#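 Cell growth measured by CellTiter-Glo luminescence after a minimum 48 h, 37 C compound exposure with 20 nM CPT in Tdp1-knockout DT40 cells stably expressing hTDP1, seeded 400/well; qHTS titration format.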
# DT40 TDP1 no CPT = qHTS for Inhibitors of human tyrosyl-DNA phosphodiesterase 1 (TDP1): qHTS in cells in absence of CPT; DT40 Tdp1-/- hTDP1 cells, no CPT, ATP luminescence, 48 h; Potency, µM (doses to about 46.2 µM), for the others: at the highest dose activity change, negative = growth inhibition, actives largely listed as inhibitors; actives 15% (n = 420,000); note: potency is the fitted concentration of half-maximal effect; nearly all actives have a fitted effect of over 55% in size
#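 Luminescent ATP content (CellTiter-Glo) served as the growth readout. Knockout chicken DT40 cells expressing human TDP1 were exposed to compounds without camptothecin for a minimum 48 hr at 37 °C.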
# TDP1 inh = qHTS Assay for Inhibitors of Tyrosyl-DNA Phosphodiesterase (TDP1). Tyrosyl-DNA phosphodiesterase 1 (Homo sapiens), Q9NUW8. recombinant TDP1, AlphaScreen DNA substrate cleavage. Potency, µM (doses to about 130 µM), for inactives: at the top dose activity change, negative = inhibition, usual class: inhibitors. actives 0.28% (n = 350,000). AID 485290, 2010; note: potency is the fitted concentration of half-maximal effect; nearly all actives have a fitted effect of over 40% in size
# Target sequence (Q9NUW8 whole entry, looked up): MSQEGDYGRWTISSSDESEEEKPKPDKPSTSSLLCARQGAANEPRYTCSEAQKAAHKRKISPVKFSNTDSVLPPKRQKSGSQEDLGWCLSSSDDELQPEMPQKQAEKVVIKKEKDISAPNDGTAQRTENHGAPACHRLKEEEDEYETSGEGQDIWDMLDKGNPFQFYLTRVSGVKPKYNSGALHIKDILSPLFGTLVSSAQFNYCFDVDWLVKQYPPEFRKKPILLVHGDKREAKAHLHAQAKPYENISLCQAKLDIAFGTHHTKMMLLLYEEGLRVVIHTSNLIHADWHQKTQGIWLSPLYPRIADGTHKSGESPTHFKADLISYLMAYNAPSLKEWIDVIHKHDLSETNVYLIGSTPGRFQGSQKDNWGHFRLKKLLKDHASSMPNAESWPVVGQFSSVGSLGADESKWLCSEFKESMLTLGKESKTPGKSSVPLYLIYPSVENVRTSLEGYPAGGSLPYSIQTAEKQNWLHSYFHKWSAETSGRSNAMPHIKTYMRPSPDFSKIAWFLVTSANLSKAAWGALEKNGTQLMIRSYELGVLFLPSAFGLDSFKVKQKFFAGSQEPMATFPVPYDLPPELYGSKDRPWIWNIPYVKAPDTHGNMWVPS
#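 E. coli-derived human Tdp1, 1 nM final. Cpd preinc 15 min RT; substrate 15 nM final, 5 min RT; AS bead mix 10 ug/ml final, 10 min RT. Signal loss = tyrosine-FITC cleavage. No-enzyme wells = max signal.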
# ELG1 DNA repair = qHTS screen for small molecules that inhibit ELG1-dependent DNA repair in human embryonic kidney (HEK293T) cells expressing luciferase-tagged ELG1; actives 2.3% (n = 330,000); Potency, µM (doses to about 46.1 µM), for the others: top-dose activity change, negative = inhibition, actives largely listed as inhibitors; AID 504467, 2011; HEK293T ELG1-luciferase reporter, luminescence, 16 h; DNA damage induced by 5-fluorouridine; note: potency is the fitted concentration of half-maximal effect; nearly all actives have a fitted effect of over 55% in size
#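 Quantitative HTS, concentration-response format. 2,000 cells/well co-treated with 5-fluorouridine and compound, 16 hr in 5% CO2 at 37 °C; ONE-Glo luminescence read after 30 min.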
# Giardia kill = Small Molecules that selectively kill Giardia lamblia: qHTS; Giardia lamblia trophozoite viability; activity change, % at 7.66 µM, hits read low; actives 0.15% (n = 340,000); in the data active = activity change below about -80%; inconclusive = between about -30% and that limit;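 note: parasites exposed to compound for two days anaerobically before the ATP read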
#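 Killing of trophozoites was scored by loss of ATP luminescence after a 48 hrs anaerobic exposure to compounds at 37 deg C, using 100 cells per well.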
# IL-1B inflam inh = qHTS for Inhibitors of Inflammasome Signaling: IL-1-beta AlphaLISA Primary Screen. activity change, % at 57.5 µM. actives 4.7% (n = 360,000). THP-1 LPS/ATP IL-1B secretion, AlphaLISA, 16 h; stronger effect = lower value. AID 743279, 2014; in the data active = activity change below about -50%; inconclusive = mostly about -30% to -49%
#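 THP-1 cells pretreated 1 hr with compounds (up to 57.5 uM final), then stimulated with LPS (250 ng/mL final) plus ATP (1.25 mM final); secreted IL-1B measured by AlphaLISA after 16 hr, decreased signal indicating inhibition.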
# Starred values were filed as active, the others as inactive; i = inactive; ? = inconclusive; / = no result given; [ ] = remark or other dose. Unless noted, calls come from the whole dose curve; as a rule, active = well fitted curve in the direction sought with a large enough effect; inconclusive = small, poorly fitted or top-dose-only effect, or another doubt; inactive = no such curve, though single readings can be large; an effect the other way counts as inactive or inconclusive. % is set by controls: 0 for no effect and ±100 for the full control effect.
SMILES,TDP1 cell CPT,DT40 TDP1 no CPT,TDP1 inh,ELG1 DNA repair,Giardia kill,IL-1B inflam inh
O=c1c2ccccc2n(Cc2cccc(F)c2)c(=O)n1Cc1ccccc1Cl,?,?,-3%,/,/,/
Cc1cc(C)nc(NC(=S)Nc2ccc(Br)cc2Cl)c1,6.5µM*,6.5µM*,5%,13%,5,0
Cc1ccc(C)c(N2CCN(CCCNc3ncnc4onc(-c5ccc(Cl)cc5)c34)CC2)c1,?,16µM*,-5%,/,/,/
COC(=O)c1c(NC(C)=O)sc(Cc2ccccc2)c1C,-25%,-27%,8%,9%,2,28
COc1cc(OC)cc(-c2nnc(NC(=O)Cc3ccc(F)cc3)o2)c1,1.5µM*,2.6µM*,3%,14%,-1,13
CC(=O)c1ccc(N2CCN(C(=O)CNS(=O)(=O)c3ccc4c(c3)OCCCO4)CC2)c(F)c1,?,?,11%[0.505 µM],-21%,25,-4
CCOC(=O)C1=C(C)NC(c2ccccc2)=C(C(=O)OCc2ccc([N+](=O)[O-])cc2)[C@@H]1C#Cc1ccccc1,4%,-23%,7%,/,/,/
O=C(c1ccc(Cl)cc1)C(Cn1cncn1)C(Sc1ccccc1)c1ccccc1 (stereo not drawn),?,?,3%,?,0,-61*
COc1ccc(/C=C2\SC(=O)N(CCNC(=O)CCS(=O)(=O)c3ccc(C)cc3)C2=O)cc1,13µM*,21µM*,2%,?,-9,-12
CCOc1cc(NC(=S)NCC2CCCO2)c(OCC)cc1NC(=O)CC (stereo not drawn),9%,13%,-2%,-10%,0,12
CCOc1ccc(C(=O)NCCc2sc(-c3cccc(F)c3)nc2C)cc1OCC,18µM*,?,2%,/,/,/
CCOc1ccc(C(=O)N2CCC(c3nc(-c4ccc(S(=O)(=O)N5CCCC5)cc4)no3)CC2)cc1,21µM*,23µM*,5%,/,/,/
Cc1ccc2oc(-c3cccc(NC(=O)c4ccc(N5CCC(C)CC5)c([N+](=O)[O-])c4)c3)nc2c1,18µM*,7.3µM*,1%,/,/,/
O=C(O)Cc1ccc(OCc2ccc(Cl)nc2)cc1,20%,-2%,6%,?,1,16
COc1ccc(CN(C)Cc2nc3scc(-c4ccccc4)c3c(=O)[nH]2)cc1OC,13µM*,6.5µM*,8%,16µM*,-18,12
COc1ccc(N2C(=O)CSC23C(=O)N(CC(=O)NCc2ccccc2)c2ccccc23)cc1 (stereo not drawn),-5%,?,1%,/,/,/
CCc1nc(Nc2cccc(O)c2)c2oc3ccccc3c2n1,?,26µM*,/,?,-13,?
CCCCNS(=O)(=O)c1ccc(N2CCCCS2(=O)=O)cc1,?,23µM*,6%,/,/,/
COc1ccc(C)cc1NC(=O)CSc1nc(=O)n(Cc2ccccn2)c2c1CCC2,?,21µM*,0%,/,/,/
COc1ccccc1CNc1ccc(-c2nc(-c3ccncc3)no2)cc1[N+](=O)[O-],-16%,-15%,0%,/,/,/
O=C(O)CCc1nc(-c2ccccc2Cl)no1,8%,-2%,6%,0%,5,43
Cc1cccc(C)c1NC(=O)CN1C(=O)NC(C)(CCc2ccccc2)C1=O (stereo not drawn),2%,-3%,8%,-6%,8,-3
Cc1ccc(-c2nn3c(C)nnc3s2)cc1NC(=O)c1ccc(-c2ccc(Cl)cc2Cl)o1,7.3µM*,6.5µM*,/,-20%,-4,21
COc1ccccc1NC(=O)c1sc2nc3n(c(=O)c2c1C)N=C(c1cccc(Br)c1)CS3,-9%,1%,-2%,/,/,/
Cc1ccnc(NC(=O)c2ccc3c(c2)NC(=O)C(C)S3)c1 (stereo not drawn),-22%,?,-5%,?,-5,-14
SMILES,TDP1 cell CPT,DT40 TDP1 no CPT,TDP1 inh,ELG1 DNA repair,Giardia kill,IL-1B inflam inh
CCc1c(C(=O)NCCc2cccc(C)c2)[nH]c(C)c1C(C)=O,16µM*,10µM*,/,22%,-9,-30
O=C(NCC1CCCO1)c1cc([N+](=O)[O-])ccc1Cl (stereo not drawn),-15%,-10%,3%,2%,-17,-17
Cc1ccc(NC(=O)Cc2ccc(-c3ccccc3)cc2)nc1,?,-27%,1%,?,4,-60*
O=C(Cn1cc(S(=O)(=O)Cc2cccc(Cl)c2)c2ccccc21)Nc1ccccc1C(F)(F)F,13µM*,?,0%,/,/,/
O=C(c1cc(-c2ccccn2)nc2c(Cl)cccc12)N1CCN(S(=O)(=O)c2ccccc2)CC1,?,21µM*,1%,18µM*,1,-22
O=C(C[C@@H]1C/C=C/CC[C@@H](Cc2ccc(F)cc2)C(=O)OC[C@H](Cc2ccccc2)NC1=O)N[C@H](CO)Cc1ccccc1,9.2µM*,5.2µM*,-2%,?,1,-18
CS(=O)(=O)Nc1cccc(-c2cncnc2NCc2cccs2)c1,-6%,-21%,/,/,/,/
Cc1ccc(NC(=O)CN(C)S(=O)(=O)c2ccc(Br)s2)cc1F,2%,?,-4%,?,-3,-62*
O=C(Nc1cccnc1)C1CCCN(c2ncnc3c2nc2n3CCCCC2)C1 (stereo not drawn),-30%,?,7%,-9%,-2,26
COc1ccc2c(c1)c1nnc(SC)nc1n2C,-12%,-19%,4%,?,22,18
COc1ccc(OC)c(/C=C/c2ccc3ccccc3[n+]2C)c1,2µM*,2µM*,/,/,/,/
CCOC(=O)COc1ccc2cc(C(=O)OCC)c(=O)oc2c1,-16%,-14%,2%,2%,-8,-80*
CCOCCCNC(=O)C1CCN(S(=O)(=O)c2ccc3nc4c(c(C(=O)O)c3c2)CCCCC4)CC1,-6%,13%,5%,3%,7,-4
CN(C)c1ccc(/C=C2\N=C(C(C)(C)C)OC2=O)cc1,-12%,4%,7%,6%,9,-3
COCCCNC(=O)C(=O)Nc1cc2c3c(c1)CCC(=O)N3CCC2,1%,13%,0%,?,-25,-4
O=C(O)c1ccccc1/C=N/NC(=S)NCc1ccccc1,-13%,-10%,0%,-13%,7,18
Cc1cc(N/N=C/c2ccc3c(c2)OCO3)nc2ccccc12,?,26µM*,6%,?,24,-22
O=C(COc1ccc(Cl)cc1)NCc1ccc(F)cc1,?,?,/,0%,-13,-4
